Laboratory results taken from the supplement of paper PMC6555819.

Legend:
Experiment in all cases: PBM binding z-score (relative to random genomic background probes); higher = stronger binding; sequences stand for … in GC…GCGATTGACAGCGTAGAATGAAGG
[1] = system: RARb homodimer (NR concentration 270 nM)
Outline: (§1)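 Custom Agilent 4×180K protein-binding microarrays carried double-stranded probes, each with a 34-nt variable region. These regions held direct-repeat seeds, single-nucleotide variants, half-site ablations and random human genomic background sequences. Ligand-free nuclear receptor dimers were incubated on the arrays for 1 h, antibodies against each partner (one per run) detected binding, and scanned fluorescence was regression-normalized. Binding z-scores take the random background probes as reference.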

[2] = system: RARg:RXRa (NR concentration 270 nM, RXRa partner concentration 90 nM)
Outline: as §1

[3] = system: RARg homodimer (NR concentration 270 nM)
Outline: as §1

[4] = system: RXRa DBDmut IVT, anti-RXR (DBD mutation: RXRa K156A/R161A, NR concentration 90 nM)
Outline: as §1

[5] = system: RXRa homodimer (NR concentration 180 nM)
Outline: as §1

[6] = system: THRa:RXRa (NR concentration 90 nM, RXRa partner concentration 90 nM)
Outline: as §1

[7] = system: THRa homodimer (NR concentration 90 nM)
Outline: as §1

[8] = system: VDR homodimer (NR concentration 270 nM)
Outline: as §1

Sequence | PBM binding z-score [1] | PBM binding z-score [2] | PBM binding z-score [3] | PBM binding z-score [4] | PBM binding z-score [5] | PBM binding z-score [6] | PBM binding z-score [7] | PBM binding z-score [8]
GGGACTGGGGCAAAGCAGGTTACCATAAGGTTGG | 1.75 | 0.941 | 0.994 | -1.03 | 0.55 | 3.3 | 1.32 | 0.624
TGAATGAGGTTGAAGATCAGGGAACGTGGCGTCG | -0.485 | 0.258 | 0.179 | -0.182 | 0.787 | 0.467 | -0.42 | -0.192
CAAACTAGGTCTCCGGAAGGTCAAAGTCCGCATG | 4.17 | 4.36 | 3.46 | 0.358 | 3.68 | 2.88 | 1.4 | 1.84
ATACCAATGTGATCGTGAGGTCGTTGATACTAAC | 0.979 | 0.681 | 0.227 | 0.777 | 1.06 | 2.45 | 2.24 | 2.83
CCAGACAGGTGAAAAGTAACTCAGTCTGGTACGC | -0.15 | 0.316 | 0.402 | 0.15 | 0.307 | -0.0735 | -0.599 | -0.225
CTCGAAAGGTCGTGCTCAGCTGAGTATACCAAAC | 2.34 | 4.28 | 3.82 | 2.32 | 4.89 | 2.19 | -0.199 | 0.89
GCATATAGGTAATACAAGGTTAAAGTCCGATTGT | 1.42 | 0.95 | 0.775 | 0.599 | 1.39 | 4.03 | 0.575 | 0.898
AACGAAAGGTCGTGAGGTGAGTATACAGAAAGGC | 3.14 | 4.62 | 3.99 | 1.68 | 5.2 | 3.55 | 1.33 | 0.812
TCTAGTTGGTCACGGAGGTCACATACGACGGGTA | 4.57 | 4.42 | 4.92 | 1.16 | 4.57 | 3.68 | 2.58 | 2.84
CGAACTAGGTCAGGACAGGACAGTGAAGGATGAT | 2.54 | 2.87 | 4.34 | 0.359 | 1.59 | 3.71 | 1.28 | -0.189
GATATTAGTTGAAAGGGCAACCGAATGATTCTCG | 2.28 | 1.73 | 1.61 | 1.04 | 1.58 | 0.705 | 0.0377 | 0.787
CCGACTGGGGCAAAGGTGACCATACTCAGTACGA | 1.44 | 1.9 | 1.13 | -0.244 | 2.04 | 0.896 | -0.0809 | -0.471
CCTACTGGGCCACGAAAGGTCGTTGATTCAGTGA | 2.27 | 1.65 | 1.29 | -0.0734 | 2.09 | 2.26 | -0.153 | 0.759
ACTAGTTGGTCAGCTGAGGGCACACACAATTCGG | 2.11 | 0.999 | 1.42 | 0.326 | 0.707 | 3.55 | 1.29 | 0.929
CGAACGAGGTCAAGGACAGTGAATCTCCGCACGC | 4.19 | 6.33 | 6.59 | 4.23 | 7.03 | 4.43 | 3.19 | 3.5
ACCGAAAGGTCGACGAGGTGAGTATACACCGTTT | 3.18 | 4.28 | 4.13 | 1.58 | 4.27 | 3.61 | 0.645 | 1.01
AGTTACGGGTCAACGAGGTTATAGCACGCGTATA | 3.88 | 5.45 | 5.57 | 2.14 | 6.14 | 3.97 | 1.18 | 3.49
GCTATTAGTTTAAAGGGCAACCGAATGATTCTCG | 2.38 | 1.36 | 1.44 | 1.56 | 1.05 | 0.923 | 0.375 | 0.916
ACTAGCAGGCCATGTTTGGGTCACTCAAACAAAG | 1.98 | 2.04 | 1.42 | -0.345 | 0.614 | 2.24 | 1.21 | -0.169
ATCGAAAGGTCGAAGGTGAGAATACCCACCCGAA | 2.62 | 4.34 | 4.24 | 1.42 | 5.85 | 2.23 | -0.0436 | 0.515
GCGACTGGCGCATCAGCAGGTTACCATAACTTAA | -0.252 | -0.477 | -0.547 | -0.402 | -0.293 | -0.328 | -0.551 | -0.6
CGTCCAAGGTCAAAGCTCAGTGAAGAGATGACGG | 3.72 | 5.9 | 6.4 | 3.56 | 5.49 | 3.63 | 2.02 | 2.15
ATCGAAAGGTCGTAAGGTGAGTATACAGAAAGGC | 3.06 | 4.61 | 3.87 | 1.72 | 5.29 | 3.35 | 1.64 | 1.24
ACCAGTTGGTCAGCTGAGGTCACACACAATTCGG | 4.44 | 4.2 | 4.52 | 1.29 | 4.27 | 5.07 | 5 | 3.47
ATATATAGGTTACATCCGGGTCATTCAGGCTATG | 3.34 | 4.2 | 2.64 | 1.57 | 3.51 | 4.03 | 2.74 | 3.65
CAAACTCGGTCACCGGAAGGTCAAAGTCCGCATG | 5.22 | 6.88 | 6.29 | 1.12 | 4.82 | 3.44 | 1.59 | 2.65
CCTACTGGGCCATCAGTTCATTGATATCAACGTT | 0.932 | 0.31 | 0.439 | 0.88 | -0.0335 | 0.411 | 0.333 | 3.3
TGAATGAGCTTAAAGATCAGGGAACGTGGCGTCG | -0.993 | -0.123 | -0.307 | -1.41 | 0.0598 | -0.475 | -0.628 | -0.391
